Assay results reported in PubChem BioAssay (NCATS).
Inconclusive results are not listed. The source made the active and inactive calls. Calls follow the shape of the dose curve; as a rule, active = well fitted cell-killing curve with a large enough effect; inconclusive = small, poorly fitted or top-dose-only effect; inactive = flat fitted curve, though single readings scatter.

assay: Cell Viability - LYMP2-018 (AID 985); conditions: LYMP2-018 lymphoblastoid cells, viability (qHTS); series mostly up to 92.2 µM; activity change, negative = cytotoxicity: at the top concentration;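 also: compound exposure lasted 24 hr at 37 °C; nearly all actives have a fitted effect of over 50% in size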;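 as to activity change, negative = cytotoxicity: plate controls were DMSO only for no effect and tetraoctylammonium bromide at 92 µM for full effect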
From the text: NIH Chemical Genomics Center [NCGC]
NIH Molecular Libraries Screening Centers Network [MLSCN]
National Institutes of Environmental Health Sciences [NIEHS]
National Toxicology Program [NTP]
We have developed a 1536-well cell-based assay for quantitative high throughput screening (qHTS) against a number of cell lines to determine in vitro cytotoxicity of small molecules. This particular assay uses a human lymphoblastoid cell line (LYMP2-018) purchased from Coriell Institute for Medical Research.
NCGC Assay Protocol Summary:
The CellTiter-Glo luminescent cell viability assay (Promega) is a homogeneous method to measure the number of viable cells in culture. The end point readout of this assay is based on quantitation of intracellular ATP, an indicator of metabolic activity, using the luciferase reaction. Luciferase catalyzes the oxidation of beetle Luciferin to oxyluciferin and light in the presence of ATP. The luminescent signal is proportional to amount of ATP present.
Using the CellTiter-Glo luminescent cell viability assay, the amount of cellular ATP was measured in the lymphoblastoid cell line with complete culture medium following compound treatment for 24 hours. The assay was performed in opaque white Kalypsys 1536-well plates. In the screen, tetraoctylammonium bromide was used as positive control. Library compounds were measured for their ability to cause acute toxicity in the cell line, as reflected by a decrease in intracellular ATP levels, in a concentration-dependent manner. […] AC50 values were determined from concentration-response data modeled with the standard Hill equation.
qHTS protocol for CellTiter Glo lymphoblastoid cellular assay
[Step] [Parameter] [Value] [Description]
1. Reagent; 5 uL; 2500 lymphoblastoid cells/well
2. Time; 5 hr; 37 C incubation
4. Controls; 23 nL; Tetraoctylammonium bromide 6.4pM to 92 uM
5. Time; 24 hr; 37 C incubation
6. Reagent; 5 uL; CellTiter Glo reagent
7. Time; 30 min; Room Temperature
8. Detection; Luminescence; Viewlux plate reader
Keywords: cell viability, cytotoxicity, lymphoblastoid cell line, luminescence, NTPHTS, NTPHTS_NCGC, NIEHS, DSSTox, MLSMR, MLSCN, NIH Roadmap, qHTS, NCGC
Potency is read from the fitted curve at half-maximal effect.

Row | Compound | activity change, negative = cytotoxicity | Potency
1 | O=P1(N(CCCl)CCCl)NCCCO1 (centres undefined) | 1.55% (inactive) | –
2 | CCCC(C)(COC(N)=O)COC(N)=O | -7.59% (inactive) | –
3 | COc1cc(OC)c(OC)cc1C=O | -5.09% (inactive) | –
4 | COP(=S)(OC)Oc1ccc(SC)c(C)c1 | -6.02% (inactive) | –
5 | COC(=O)C(c1ccccc1)C1CCCCN1 (centres undefined) | -17.3% (inactive) | –
6 | Clc1ccc(C(c2ccc(Cl)cc2)C(Cl)(Cl)Cl)cc1 | -25.8% (inactive) | –
7 | NCCc1ccc(O)cc1 | -8.71% (inactive) | –
8 | C[C@]12CCC(=O)C=C1CC[C@@H]1[C@@H]2CC[C@@]2(C)[C@H]1CC[C@]2(C)O | -14.7% (inactive) | –
9 | CC(C)c1cccc(C(C)C)c1O | 1.18% (inactive) | –
10 | Nc1ccccc1C(=O)O | -13.2% (inactive) | –
11 | CC(C)NC(C)C | -13.6% (inactive) | –
12 | C[C@]12CCC(=O)C=C1CC[C@@H]1[C@@H]2CC[C@]2(C)C(=O)CC[C@@H]12 | – | inactive
13 | Oc1ccc(Cl)cc1 | 0.505% (inactive) | –
14 | O=C(O)CCCc1ccc(N(CCCl)CCCl)cc1 | – | 31.6 µM (active)
15 | CCOC(=O)CC(SP(=S)(OC)OC)C(=O)OCC (centres undefined) | -20.7% (inactive) | –
16 | Nc1ccccc1 | 3.7% (inactive) | –
17 | CN1C[C@H](C(=O)N[C@]2(C)O[C@@]3(O)[C@@H]4CCCN4C(=O)[C@H](Cc4ccccc4)N3C2=O)C=C2c3cccc4[nH]cc(c34)C[C@H]21 | -28.5% (inactive) | –
18 | CCC(C)(C)c1ccc(O)cc1 | -17.8% (inactive) | –
19 | C[C@]1(O)CC[C@H]2[C@@H]3CCC4=CC(=O)CC[C@]4(C)[C@@]3(F)[C@@H](O)C[C@@]21C | -14.8% (inactive) | –
